TIM10 inh: growth inhibitors of isogenic TIM10 control yeast, primary screen, counter-screen for tim10-1 yeast inhibitor project, luminescence, uHTS | S. cerevisiae TIM10 strain growth, BacTiter-Glo luminescence, 24 h | inhibition, % at 10 µM | actives 1.4% (n = 330,000);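 active means inhibition of 40% or more at the single tested concentration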;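 further: wild-type TIM10 isogenic control strain grown at permissive 25 °C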
tim23-1 inh: growth inhibitors of tim23-1 mutant yeast, primary screen, luminescence, uHTS. S. cerevisiae tim23-1 growth, BacTiter-Glo luminescence, 24 h. actives 1.3% (n = 330,000). AID 463212, 2010. inhibition, % at 20 µM;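 active means growth inhibition of the mutant yeast at or above 50%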;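 further: temperature-sensitive mutant grown at 25 °C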
tim10-1 inh: growth inhibitors of tim10-1 mutant yeast, primary screen, luminescence, uHTS | S. cerevisiae tim10-1 ts strain growth, BacTiter-Glo, 24 h | inhibition, % at 20 µM | actives 2.2% (n = 330,000);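 active means inhibition of at least 40%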;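 further: mutant grown at 25 °C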
SKKanGAS inh: S. pyogenes SKKanGAS growth inhibitors in kanamycin, primary screen, streptokinase expression inhibitor project, SKKanGAS strain, BacTiter-Glo luminescence; actives 1.3% (n = 300,000); AID 1662, 2009; inhibition, % at 7.5 µM; 6 h;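 active means mean replicate score, as percent of positive control median, at least 50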;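 further: strain carries kanamycin resistance gene driven by streptokinase promoter and grows in 40 µg/ml kanamycin; loss of luminescence reflects streptokinase promoter inhibition or plain growth inhibition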
NALP3 yeast inh: NALP3 inflammasome inhibitors in reconstituted yeast, primary screen, luminescence, uHTS; Yeast reconstituted NLRP3/ASC/caspase-1, beta-gal luminescence, 24 h; inhibition, % at 10 µM; actives 0.39% (n = 330,000);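 active means inhibition of 50% or more; inactive means inhibition below 50%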
NALP3 confirm: NALP3 inhibitors retested in yeast, confirmation, luminescence, single concentration; shares compounds with NALP3 yeast inh; yeast expressing human NALP3; inhibition, % at 10 µM; actives 81% (n = 1,300); AID 435006, 2010; in the data active means inhibition above about 48%
Casp1-ASC yeast: CASP1-PYCARD signaling inhibition in yeast, confirmatory test, counterassay for NLRP3 inhibitor program, one-dose; yeast expressing Caspase-1-ASC, luminescence counter screen; inhibition, % at 10 µM; shares compounds with NALP3 yeast inh; AID 488784, 2010; actives 66% (n = 1,000)
NALP3 retest: NALP3 inhibitors in yeast, repeat test, confirmation, luminescence, single concentration, retest; shares compounds with NALP3 yeast inh; yeast expressing human NALP3, luminescence read-out; inhibition, % at 10 µM; actives 53% (n = 1,000)
Each line names hits and unclear results; the compound was inactive in the other large screens (follow-up assays come after a bar, where shown). Only some compounds are listed: those with a hit (about 4.6% of all), similar ones and a draw of the others. Unless noted, no stated cut-off is given here; in the data, active means inhibition above about 50%; inactive means the rest.

O=C(CNC(=O)c1ccccc1Br)N/N=C\c1cc([N+](=O)[O-])cc(Br)c1O	SKKanGAS inh 58.7, NALP3 yeast inh 50.8 | NALP3 confirm inactive | Casp1-ASC yeast inactive | NALP3 retest inactive
Cc1cc(=O)oc2cc(NC(=O)C(CCCN=C(N)N)NC(=O)OCc3ccccc3)ccc12 (configuration not stated)	none
O=C(C1CCN(S(=O)(=O)c2cccc3cccnc23)CC1)N1CCn2c1nc1ccccc12	NALP3 yeast inh 79.5 | NALP3 confirm 89.9 | Casp1-ASC yeast 84.9 | NALP3 retest 87.4
COc1cccc(CC(=O)OCC(=O)NC(=O)c2ccc(OC(F)F)cc2)c1	none
O=C(Nc1cccc(Cl)c1)c1cc(-c2ccco2)on1	NALP3 yeast inh 59.1 | NALP3 confirm 74.2 | Casp1-ASC yeast 62.6 | NALP3 retest inactive
c1ccc2oc(SCc3cn4ccccc4n3)nc2c1	NALP3 yeast inh 55.7 | NALP3 confirm 68.5 | Casp1-ASC yeast 69.2 | NALP3 retest 53.2
COc1ccc(NC2CCCN(C(=O)c3ccc4[nH]c(C)c(C)c4c3)C2)cc1OC (configuration not stated)	none
CC1=NN(c2nc(-c3ccccc3)cs2)C(=O)C1	SKKanGAS inh 66
O=C(OCCNc1ccc(C(F)(F)F)cc1[N+](=O)[O-])c1cc2ccccc2oc1=O	none
Cc1ccc([N+](=O)[O-])cc1NC(=O)c1ccc(C(C)(C)C)cc1	NALP3 yeast inh 56.5 | NALP3 confirm 51.2 | Casp1-ASC yeast inactive | NALP3 retest inactive
CC1(C)Cc2c(cnn2-c2ccccc2)-c2c1c1ccccc1n2CC(O)CCl (configuration not stated)	SKKanGAS inh 64
COc1ccc(NC(=O)c2ccc(F)c(F)c2)c2ccccc12	NALP3 yeast inh 50.1 | NALP3 confirm 61.2 | Casp1-ASC yeast inactive | NALP3 retest inactive
Cc1ccc(CN2CCSc3sccc3C2=O)cc1	NALP3 yeast inh 81.2 | NALP3 confirm 74.3 | Casp1-ASC yeast 89.3 | NALP3 retest 77.4
COc1ccccc1-c1nnc(NC(=O)c2ccc(S(=O)(=O)N(C)CC3CCCO3)cc2)o1 (configuration not stated)	SKKanGAS inh 54
CCN(CC)c1ccc(/C=N/NC(=S)NC)c(O)c1	none
Cc1csc(=Nc2cccnc2)n1CC1CCCCC1	none | NALP3 confirm inactive
CC(=O)N1N=C(c2ccc(C)c([N+](=O)[O-])c2)OC1(C)C	NALP3 yeast inh 53.3 | NALP3 confirm 49.4 | Casp1-ASC yeast 74.8 | NALP3 retest 56.8
CCCNc1nc(C)cc(-c2cc(C(=O)NC3CCCC3)on2)n1	NALP3 yeast inh 63 | NALP3 confirm 81 | Casp1-ASC yeast 51 | NALP3 retest inactive
CCN(C(=O)COC(=O)CCC(=O)c1cccs1)c1ccccc1	none (no result: SKKanGAS inh)
CN1CCN(CCC(=O)N2c3ccccc3Sc3ccc(C(F)(F)F)cc32)CC1	none
N/C(=N\OC(=O)Cc1cccs1)c1ccc(Br)cc1	none
CC(=O)c1cnc2nc(SCc3ccc(Cl)cc3)nn2c1C	NALP3 yeast inh 53 | NALP3 confirm 71 | Casp1-ASC yeast 64 | NALP3 retest 50
CC(C)NC(=O)N(C)C[C@H]1Oc2ccc(NS(=O)(=O)c3ccccc3)cc2C(=O)N([C@H](C)CO)C[C@@H]1C	none (no result: SKKanGAS inh)
CC(=O)Oc1ccccc1C(=O)Nc1ccccc1	NALP3 yeast inh 52 | NALP3 confirm 68 | Casp1-ASC yeast inactive | NALP3 retest inactive
CC(C)Oc1ccc(S(=O)(=O)N2CCOCC2)cc1NC(=O)C1COc2ccccc2O1 (configuration not stated)	none (no result: SKKanGAS inh)
CCSc1nnc(NC(=O)c2cccs2)s1	NALP3 yeast inh 53 | NALP3 confirm 64 | Casp1-ASC yeast inactive | NALP3 retest inactive
CCOC(=O)c1nnn(-c2nonc2N)c1CSc1nnc(N)s1	none
CC(=O)NC(=S)NNC(=O)CCc1ccccc1	none
Cc1nc2ccccc2n1CCOc1ccccc1	none
CC1CCCCN1S(=O)(=O)c1cnc(Cl)c(Br)c1 (configuration not stated)	NALP3 yeast inh 55 | NALP3 confirm 54
C(=N\Nc1nc2ccccc2[nH]1)/c1c[nH]c2ccccc12	SKKanGAS inh 64
O=C(NNc1nc(-c2ccc(F)cc2)cs1)c1ccccc1	SKKanGAS inh 68
Cc1cc(N)n(-c2ncnc3scc(-c4ccc(Cl)cc4)c23)n1	none
O=C1c2ccsc2SCCN1Cc1ccc(F)cc1	NALP3 yeast inh 65.3 | NALP3 confirm 71.8 | Casp1-ASC yeast 63.2 | NALP3 retest inactive
O=C(COc1ccc(Cl)cc1)Nc1cccc(-c2ccc(N3CCOCC3)nn2)c1	NALP3 yeast inh 61.3 | NALP3 confirm 75.0 | Casp1-ASC yeast inactive | NALP3 retest inactive
CN1CCN(c2oc(COc3ccc(-c4ccccc4)cc3)nc2C#N)CC1	NALP3 yeast inh 59.6 | NALP3 confirm 50.2 | Casp1-ASC yeast 75.8 | NALP3 retest 64.5
O=C(Nc1nnc(-c2ccncc2)o1)c1ccccc1	none
COc1ccc(C2C(C(=O)c3ccccc3)=C(C)Nc3nc4ccccc4n32)c(OC)c1 (configuration not stated)	SKKanGAS inh 89
COc1cc(NC(=O)C(C)Oc2ccccc2)c(OC)cc1NC(=O)c1ccccc1 (configuration not stated)	none
Cc1cccc(OCCCSc2nc3ccc(C)cc3[nH]2)c1	NALP3 yeast inh 50 | NALP3 confirm 53 | Casp1-ASC yeast 54 | NALP3 retest inactive
Cc1cc(C)cc(NC(=O)N2CCc3ccccc3C2)c1	NALP3 yeast inh 53.2 | NALP3 confirm 63.8 | Casp1-ASC yeast inactive | NALP3 retest inactive
O=C(CCl)N1CCN(S(=O)(=O)c2ccc3c(c2)CCC3)CC1	none (no result: SKKanGAS inh)
CN(C1CC(C)(C)NC(C)(C)C1)S(=O)(=O)CC12CCC(CC1=O)C2(C)C (configuration not stated)	none
Cc1nc(N2CCC(C)CC2)c2c(C)c(C(=O)Nc3ccccc3C(F)(F)F)sc2n1	SKKanGAS inh 58
CC(C)CNC(=O)C(=O)NCC1CCCN1S(=O)(=O)c1cccs1 (configuration not stated)	none
CCc1ccc2oc(-c3ccc(OC)cc3)cc(=Nc3c(C)n(C)n(-c4ccccc4)c3=O)c2c1	NALP3 yeast inh 53 | NALP3 confirm inactive | Casp1-ASC yeast 54 | NALP3 retest inactive
Cc1ccccc1-c1cc(C(=O)NCc2cccc(C(F)(F)F)c2)nn1CC1CC(c2cccc([N+](=O)[O-])c2)=NO1 (configuration not stated)	none (no result: SKKanGAS inh)
CC1(C)CC(c2nc(-c3ccc([N+](=O)[O-])cc3)cs2)CCO1 (configuration not stated)	none | NALP3 confirm inactive

Compound activity deposited in PubChem BioAssay by several laboratories.
